# Laboratory results reported in PubChem BioAssay (Tox21).
# Results filed as inconclusive are left out. The source made the active and inactive calls. Calls come from the whole dose curve; as a rule, active = well fitted activation curve with a large enough effect in the signal ratio in the repeat runs (not every such curve was filed as active); inconclusive = weak or mixed curves, or effect the other way; inactive = flat fitted curve, though single readings scatter; the % refers to the signal ratio.
# Target: Bile acid receptor (Homo sapiens) (UniProt Q96RI1)
# Sequence (Q96RI1 whole entry, looked up): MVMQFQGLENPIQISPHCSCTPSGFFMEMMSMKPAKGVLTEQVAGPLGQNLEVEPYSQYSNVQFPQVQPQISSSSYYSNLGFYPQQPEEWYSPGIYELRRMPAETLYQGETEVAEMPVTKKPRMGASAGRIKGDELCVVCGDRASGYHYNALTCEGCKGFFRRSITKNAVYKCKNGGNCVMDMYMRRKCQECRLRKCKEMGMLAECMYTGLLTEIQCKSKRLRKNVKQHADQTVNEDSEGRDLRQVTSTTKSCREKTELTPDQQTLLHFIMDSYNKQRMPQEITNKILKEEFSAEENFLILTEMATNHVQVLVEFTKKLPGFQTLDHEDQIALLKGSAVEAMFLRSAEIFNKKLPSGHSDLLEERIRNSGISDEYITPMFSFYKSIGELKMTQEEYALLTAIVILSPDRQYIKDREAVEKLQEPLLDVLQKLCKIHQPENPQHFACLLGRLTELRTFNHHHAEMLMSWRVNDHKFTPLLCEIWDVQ
# Assay: qHTS assay to identify small molecule agonists of the farnesoid-X-receptor (FXR) signaling pathway (AID 743220)
# Settings: HEK293T FXR-UAS-bla, beta-lactamase FRET ratio, 16 h; series mostly up to 62.6 µM
# Excerpt: National Center for Advancing Translational Sciences [NCATS]
# NIH Chemical Genomics Center [NCGC]
# U.S. Environmental Protection Agency [EPA]
# National Institutes of Environmental Health Sciences [NIEHS]
# National Toxicology Program [NTP]
# U.S. Food and Drug Administration [FDA]
# The farnesoid-X-receptor (FXR), a nuclear hormone receptor, is highly expressed in liver, intestine, kidney and adrenal cortex. Natural ligands of FXR are the bile acids (Cholic acid, Chenodeoxy cholic acid etc). FXR is an important regulator of diverse metabolic pathways, including the bile acid homeostasis, lipid and glucose metabolisms. FXR regulates the expression of target genes by binding either as a monomer or as a heterodimer with the retinoid X receptor (RXR). Numerous studies have reported that FXR exerts protective function during cholestasis, diabetes, liver regeneration, and cancer. To identify compounds that activate FXR signaling, GeneBLAzer FXR-UAS-bla HEK 293T cell line (Invitrogen, Carlsbad, CA) containing a beta-lactamase reporter gene under the control of a UAS response element was used to screen the Tox21 10K compound library.
# Tox21 Assay Protocol Summary:
# FXR-bla cells were dispensed at 5000 cells/5uL/well in 1536-well black wall/clear bottom plates using a Multidrop Combi (Thermo Fisher Scientific, Waltham, MA) dispenser. After the assay plates were incubated at 37C and 5% CO2 for 5 h, 23 nL of compounds dissolved in DMSO, positive controls or DMSO only was transferred to the assay plate by a Pintool station (Kalypsys, San Diego, CA). The assay plates were incubated at 37C for 16 h. After 1 uL of LiveBLAzerTM B/G FRET substrate was added using a Bioraptr Flying Reagent Dispenser (FRD) workstation (Beckman Coulter, Indianapolis, IN), the plates were incubated at room temperature for 2 h, and fluorescence intensity was measured by an Envision plate reader (PerkinElmer, Shelton, CT).
row,SMILES,outcome
1,COC(/C=C(\C)CCC=C(C)C)OC,inactive
2,CNC(=O)NC,inactive
3,NS(=O)(=O)c1cc2c(cc1Cl)NC(C(Cl)Cl)NS2(=O)=O (stereo not given),inactive
4,O=C1OC(=O)c2cc(Oc3ccc4c(c3)C(=O)OC4=O)ccc21,inactive
5,NC(=O)NNC(N)=O,inactive
6,CCN1CN(CC)CN(CC)C1,inactive
7,O=c1[nH]c(=O)c2ccccc2o1,inactive
8,O=c1cc(O)c(Cl)c[nH]1,inactive
9,COc1cc2c3cc1Oc1cc(ccc1O)C[C@@H]1c4c(cc(OC)c(O)c4Oc4ccc(cc4)C[C@@H]3N(C)CC2)CC[N+]1(C)C,inactive
10,CO/N=C(/C(=O)N[C@@H]1C(=O)N2C(C(=O)O)=C(Cn3nnc(C)n3)CS[C@H]12)c1csc(N)n1,inactive
11,O=C(O)c1ccccc1C(=O)OCc1ccccc1,inactive
12,CC(=O)OC(C(=O)c1ccccc1)c1ccccc1 (stereo not given),inactive
13,O=P(O)(O)OCC(O)CO (stereo not given),inactive
14,CCOC(=O)CC#N,inactive
15,COc1cc([N+](=O)[O-])ccc1N,inactive
16,CCCCCCCCCCCCCCCCI,inactive
17,CCc1nccnc1C,inactive
18,CC(C)CCCCCCOC(=O)C1CCCCC1C(=O)OCCCCCCC(C)C (stereo not given),inactive
19,CN(C1CCCCC1)S(=O)(=O)c1ccccc1N,inactive
20,c1ccc(CNc2ncnc3nc[nH]c23)cc1,inactive

row,SMILES,outcome
1,CC(=O)OCCCc1ccccc1,inactive
2,BrC/C=C/CBr,inactive
3,CC(C)=CC(C)(C)C,inactive
4,Nc1c(NC/C=C\COc2cc(CN3CCCCC3)ccn2)c(=O)c1=O,inactive
5,CC(=O)Nc1ncc([N+](=O)[O-])s1,inactive
6,CC(=O)OC(C)(C)Cc1ccccc1,inactive
7,O=C1OC(=O)c2ccccc21,inactive
8,C=COCCOCCOC=C,inactive
9,CCN(Cc1cccc(S(=O)(=O)O)c1)c1ccccc1,inactive
10,C[CH2][Ge]([Cl])([CH2]C)[CH2]C,inactive
11,Nc1cc(S(=O)(=O)O)ccc1S(=O)(=O)O,inactive
12,CC(C)COC(=O)/C=C/c1ccccc1,inactive
13,NC(=O)NC(=O)Cc1ccccc1,inactive
14,O=C(c1ccc2c(c1)C(=O)OC2=O)c1ccc2c(c1)C(=O)OC2=O,inactive
15,CCCOCCOCCOCCO,inactive
16,CCCCOC(=O)[C@@H](C)Oc1ccc(Oc2ccc(C(F)(F)F)cn2)cc1,inactive
17,C=CCOc1c(Br)cc(C(C)(C)c2cc(Br)c(OCC=C)c(Br)c2)cc1Br,inactive
18,Nc1ccc(S(=O)(=O)Nc2ccccn2)cc1,inactive
19,CCCCCCCCCCCCCCCC(=O)NCCO,inactive
20,C=C(C)C(=O)OC1CC(C)CC(C)(C)C1 (stereo not given),inactive
